PNC assembly inh: perinucleolar compartment assembly inhibition; PC3M PTB-GFP, PNC prevalence imaging, 16 h; stronger effect = lower value; activity change (PNC), negative = inhibition, % at 10 µM; 140,000 compounds, 3.1% hits; AID 2417;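 active means readout at or below -70, meaning at least 70% loss of cells showing the perinucleolar compartment, a nuclear body marking cancer cells; inconclusive means readout between -30 and a set limit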;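 further: plate controls were DMSO wells for no effect and camptothecin positive control wells for full effect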
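Read-out is percentage of cells bearing a perinucleolar compartment, from automated 20x imaging of fixed, Hoechst-stained PC3M PTB-GFP cells. Cells were seeded 4 h, then exposed 16 h to compound (23 nl of library stock) in duplicate plates.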
IMPase cell inh: IMPase inhibition in cells. P97697. CHO-M1 cells, IP1 accumulation, HTRF TR-FRET ratio. inhibition (IP1 accumulation), % at 46.1 µM. 120,000 tested, under 10 active; active means well fitted curve in the direction sought with a large enough effect in the signal ratio, not every such curve was filed as active; inconclusive means small, poorly fitted or top-dose-only effect, or a change in a side signal; inactive means no such curve, though single readings can be large or run the other way; the % refers to the signal ratio;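 further: cells stimulated with carbachol in lithium chloride buffer; plate controls were DMSO basal wells for no effect and reference inhibitor wells for full effect; higher means more IMPase inhibition seen as more IP1 and lower FRET ratio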
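In this qHTS, compounds (final up to 46 uM) act on CHO-M1 cells that are then activated through the M1 receptor with carbachol, in pH 7.4 buffer containing 50 mM LiCl, for 30 min. IP1 accumulation is quantified by the IP-One immunoassay.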
ALDH1A1 inh-1: ALDH1A1 (human) enzyme inhibition; Purified ALDH1A1, NADH fluorescence, propionaldehyde substrate; P00352; AID 1030; 220,000 compounds, 7.3% hits; Potency, µM (highest dose often 75.3 µM), inactives show at the highest dose activity, negative = inhibition, most hits filed as inhibitors; active means well fitted inhibition curve with a large enough effect, not every such curve was filed as active; inconclusive means small, poorly fitted or top-dose-only effect, or another doubt; inactive means no such curve, though single readings can be large or run the other way;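 further: potency means the concentration at half of the fitted maximal effect; plate controls were no enzyme wells and a reference inhibitor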
Target sequence (P00352 whole entry, looked up): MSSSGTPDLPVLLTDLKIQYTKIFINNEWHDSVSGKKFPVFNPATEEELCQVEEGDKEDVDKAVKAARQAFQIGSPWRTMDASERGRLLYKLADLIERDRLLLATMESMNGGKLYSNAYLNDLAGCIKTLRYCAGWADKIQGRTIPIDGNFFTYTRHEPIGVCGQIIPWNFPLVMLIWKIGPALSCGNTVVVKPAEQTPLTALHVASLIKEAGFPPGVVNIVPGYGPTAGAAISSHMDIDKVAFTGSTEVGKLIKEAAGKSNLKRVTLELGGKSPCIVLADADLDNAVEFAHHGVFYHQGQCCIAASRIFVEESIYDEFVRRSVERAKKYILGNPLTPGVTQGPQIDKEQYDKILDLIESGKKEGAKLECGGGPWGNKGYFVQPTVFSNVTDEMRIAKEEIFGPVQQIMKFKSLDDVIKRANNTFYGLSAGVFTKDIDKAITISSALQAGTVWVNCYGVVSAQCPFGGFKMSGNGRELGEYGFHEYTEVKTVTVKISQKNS
HPGD block: HPGD (human) dehydrogenase inhibition. P15428. purified HPGD, NADH fluorescence kinetic, PGE2 substrate. Potency, µM, inactives show top-dose activity change, negative = inhibition, usual class: inhibitors. 150,000 compounds, 4.3% hits; active means well fitted inhibition curve with a large enough effect, not every such curve was filed as active; inconclusive means small, poorly fitted or top-dose-only effect, or another doubt; inactive means no such curve, though single readings can be large or run the other way; further: potency means the concentration at half of the fitted maximal effect; on the % scale 0 is the no-effect control and ±100 the full control effect
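20 nM HPGD preincubated 15 min at room temperature with compound in 50 mM Tris-HCl pH 8, 0.01% Tween 20. Started with 1 mM NAD+ and 30 uM prostaglandin E2; NADH fluorescence (360/450 nm) read 5 times over 30-s intervals, last minus first.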
IMPase Li inh: membrane-permeable IMPase blocker, potentiated with lithium; CHO-M1 cells, IP1 TR-FRET (IP-One), carbachol + lithium; Potency, µM (titrated, usually from 59.4 µM), for the others: at the top dose activity, negative = IMPase inhibition, actives largely listed as inhibitors; 210,000 compounds, 0.35% hits; active means well fitted inhibition curve with a large enough effect; inconclusive means small, poorly fitted or top-dose-only effect; inactive means no such curve, though single readings can be large or run the other way;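 further: IP1 builds up when IMPase is blocked and the TR-FRET signal falls; potency means the concentration at half of the fitted maximal effect; plate controls were basal vehicle for no effect and high inhibitor control for full effect; nearly all actives have a fitted effect of over 50% in size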
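Test compounds were applied to CHO-M1 cells previously cultured for 16–30 h at 2000 per well. A small lithium amount accompanied them; after 30 min at 37C, IP1 was quantified by TR-FRET.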
HPGD inh conf: human HPGD enzyme inhibition, confirmation; shares compounds with HPGD block; recombinant HPGD, NADH fluorescence, PGE2 substrate; Potency, µM (top dose mostly 57.1 µM), for inactives: at the top dose activity change, negative = inhibition, most hits filed as inhibitors; 90 compounds, 90% hits
ALDH1A1 inh-2: Inhibits human ALDH1A1, confirmation and counter-screen; shares compounds with ALDH1A1 inh-1; purified ALDH1A1, NADH fluorescence, propionaldehyde/NAD+; Potency, µM (top dose mostly 57.1 µM), for inactives: at the top dose activity change, negative = inhibition, hits mostly inhibitors; 90 compounds, 90% hits; AID 493210
An asterisk follows results filed as active; ? = inconclusive; . = no result shown; ! = not active in a repeat; [ ] = remark or other dose. This is a sample that favours compounds with a hit; in the whole collection about 11% have one here. Unless noted, the call rests on the fitted dose curve.

SMILES	PNC assembly inh	IMPase cell inh	ALDH1A1 inh-1	HPGD block	IMPase Li inh	others
CC(C)C[C@H]1C(=O)N2CCCC2[C@]2(O)O[C@](NC(=O)[C@@H]3C=C4c5cccc6[nH]c(Br)c(c56)C[C@H]4N(C)C3)(C(C)C)C(=O)N12 (some centres not stated)	.	.	0.9%	-26.9%	9.9%
O=C1NC(=O)N(Cc2ccccc2)C(=O)/C1=C\c1ccco1	.	.	?	.	10.2%
CCN1C(=O)C(=Cc2ccc(C)s2)C(=O)N(CC)C1=S	49.8	.	7.08µM*	8.91µM*	-3.8%
O=C1NC(=O)N(Cc2ccccc2)C(=O)/C1=C\N1CCCc2ccccc21	?	.	-1.8%	?	-8.2%
O=Cc1c(C(=O)O)n(Cc2ccc(Cl)cc2)c2ccccc12	-15.4	-6.8	12.6µM*	-17.0%	1.3%
CCC(C)C(=O)OC1C(O)C2C(CN3CC(C)CCC3[C@]2(C)O)C2C[C@]34O[C@@]5(O)C(OC(=O)C(C)(O)CC)CCC3(C)C5C(OC(C)=O)C(OC(C)=O)C4[C@@]21O (some centres not stated)	.	.	13.6%	-1.8%	-4.1%
CCN1C[C@]2(COC(=O)c3ccccc3N3C(=O)C[C@H](C)C3=O)CC[C@H](OC)[C@@]34[C@@H]5C[C@H]6[C@H](OC)[C@H]5[C@](O)(C[C@@H]6OC)[C@@](O)([C@@H](OC)[C@@H]23)[C@@H]14	.	1.0	-3.0%	-4.4%	0.7%
Cc1cc(C)cc(N2C(=O)NC(=O)/C(=C\C=C\c3ccco3)C2=O)c1	50.8	.	?	10µM*	10.4%
Cc1ccc(N2C(=O)NC(=O)/C(=C\c3cccn3C(C)(C)C)C2=O)cc1	.	.	0.562µM*	.	5.2%
CCCC[C@@H](C)[C@@H](OC(=O)C[C@@H](CC(=O)O)C(=O)O)[C@H](C[C@@H](C)C[C@H](O)CCCC[C@@H](O)C[C@H](O)[C@H](C)N)OC(=O)C[C@H](CC(=O)O)C(=O)O	.	.	?	.	-13.3%
C[N+]1(C)CCO[C@@](O)(c2ccc(-c3ccc([C@]4(O)C[N+](C)(C)CCO4)cc3)cc2)C1	.	1.2	.	.	.
O=C(N/N=C/C1C(=O)NC(=S)N(c2ccccc2)C1=O)c1cc(Br)c(O)c(Br)c1 (configuration not stated)	.	.	12.6µM*	.	2.9%
CC(=O)OC1C[C@]2(C)C(C(C)=O)CCC2C2CCC3=CC(=O)CC[C@@]3(C)C12 (some centres not stated)	.	.	?	-0.4%	7.3%
CN1CCN(S(=O)(=O)c2cnc(Cl)c(Br)c2)CC1	-20.7	4.0	2.51µM*	-2.4%	5.4%
COc1ccccc1OCC#CCN1CCCCCC1	.	.	28.2µM*	.	18.3%
CC(=O)C1C(=O)NC23CCCCC2C1c1ccccc1O3 (configuration not stated)	24.1	9.1	-5.7%	-10.2%	12.9%
Cc1ccc(N2C(=O)NC(=O)/C(=C\c3cnc(-c4ccccc4)nc3)C2=O)cc1	13.4	-2.0	8.91µM*	?	6.7%
CC1CCCN(C(=O)CCl)C1 (configuration not stated)	-116.0*	.	0.631µM*	-6.0%	2.7%
C[C@H](Br)CN(C[C@H](C)Br)c1ccc2c(c1)Cc1ccccc1-2	.	.	-7.8%[13.5 µM]	-17.2%	7.0%
Cc1ccc(OP(=O)(Oc2ccc(C)cc2)Oc2ccc(C)cc2)cc1	.	.	7.9%	-0.1%	21.4%
CN(C)NC(=O)CCC(=O)O	.	.	0.8%	-5.0%	5.9%
CN(CCOc1ccc(C=C2C(=O)NC(=O)NC2=O)cc1)c1ccccn1	.	.	?	.	9.0%
CCCN1CCC[C@@H]2Cc3n[nH]cc3C[C@H]21	.	.	-3.6%	-12.6%	-12.1%
COc1cccc(-c2nc(CS(=O)CC(=O)N3CCC4(CC3)OCCO4)c(C)o2)c1 (configuration not stated)	20.9	2.6	35.5µM*	-12.8%	-4.8%[38.3 µM]
C=CCc1c(C)[nH]c(=S)c(C#N)c1C	28.0	-7.0	4.47µM*	3.98µM*	-22.5%[38.3 µM]
SMILES	PNC assembly inh	IMPase cell inh	ALDH1A1 inh-1	HPGD block	IMPase Li inh	others
O=P1(NC2CCCC2)COc2ccccc2OC1	-25.8	3.2	-9.3%	0.0708µM*	?	HPGD inh conf=0.159µM*
N#CC(c1ccc(Cl)cc1)N1CCOCC1 (configuration not stated)	.	.	21.9%	.	-13.1%
O=C1OC(c2cc(I)c(O)c(I)c2)(c2cc(I)c(O)c(I)c2)c2ccccc21	.	.	-4.2%	11.2µM*	23.2%
Cn1c(=O)cc(OCCCC(=O)N2CCC3(CC2)OCCO3)c2ccccc21	?	?	?	-26.8%	-21.9%[38.3 µM]
C[C@@H](C(=O)O)c1ccc(-c2ccccc2)c(F)c1	.	1.4	0.5%	28.2µM*	6.3%
O=P1(NCc2ccco2)COc2ccccc2OC1	-12.7	-6.6	0.3%	1µM*	-10.8%[38.3 µM]	HPGD inh conf=1µM*
O=C1C=CC(=O)c2c1ccc1c2ccc2ccccc21	.	-0.6[20.6 µM]	0.316µM*	11.2µM*	16.2%	ALDH1A1 inh-2=0.316µM*
NC1(P(=O)(O)O)CCCCC1	.	.	3.7%[13.5 µM]	-9.9%	-0.2%
CCOC(=O)CC(SP(=O)(OC)OC)C(=O)OCC (configuration not stated)	.	.	11.2µM*	-21.1%	-10.9%

Assay outcomes: PubChem, National Center for Advancing Translational Sciences (NCATS)
